# Bioassay records deposited in PubChem by National Center for Advancing Translational Sciences (NCATS).
# The list is not random: actives were taken first. Their share in the collection is about 11%.
# AMA1 RON2 block: disrupts binding of P. falciparum AMA1 to RON2. AlphaScreen AMA1-biotinylated RON2 peptide binding. Potency, µM (doses to about 58.2 µM), for inactives: at the highest dose activity change, negative = inhibition, actives largely listed as inhibitors. hit rate 0.2% among 360,000. AID 720542;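 note: 0% = vehicle wells and -100% = peptide control; nearly all actives have a fitted effect of over 45% in size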
#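 AMA1 (3D7) with his tag at 25 nM final met compounds first, then biotinylated RON2 peptide at 25 nM; detection used donor plus acceptor beads, 10 µg/mL apiece, read by AlphaScreen after 30 min at room temperature.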
# HCV inh: inhibitors of hepatitis C virus infection. Potency, µM (top dose mostly 41.8 µM), for the others: top-dose activity change, negative = inhibition, usual class: inhibitors. hit rate 3.4% among 340,000. AID 651820. Huh7.5.1 HCVcc-Cre infection, luciferase reporter, 44 h
#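 Compounds are dispensed onto cells plated 4 h earlier at 1,000 per well, with HCVcc-Cre virus (about 0.5 moi) added next. Following 44 h of culture, luminescent signal is measured for 15 sec after 15 min with substrate at room temperature.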
# Pf growth 48h: inhibits P. falciparum growth in the first generation, 48 h; hit rate 5.9% among 310,000; Potency, µM (series often up to 28.7 µM), inactives show at the top dose activity change, negative = inhibition, hits mostly inhibitors; AID 504832; P. falciparum luciferase growth in erythrocytes, 48 h
#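 Compounds are pin-transferred into medium, infected erythrocytes (2% hematocrit, 0.1% parasitemia final) are added, and plates sit one parasite generation at 37 C in 5% CO2. Detection reagent is then added and luminescence measured.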
# Pf growth 96h: P. falciparum growth inhibition at 96 hours; P. falciparum luciferase reporter growth, 96 h; hit rate 6.9% among 320,000; Potency, µM (doses to about 28.7 µM), for the others: top-dose activity change, negative = inhibition, hits mostly inhibitors
#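 Parasite growth measured via integrated firefly luciferase reporter in P. falciparum. Infected erythrocytes at 2% hematocrit, 0.05% parasitemia final were treated 96 hours at 37 C under 5% CO2, and luminescence was read.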
# * marks the source's active call; other numbers are inactive results; ? = inconclusive; nt = no result shown; [ ] = dose if it differs, or a comment. Calls come from the whole dose curve; as a rule, active = well fitted curve in the direction sought with a large enough effect; inconclusive = small, poorly fitted or top-dose-only effect, or another doubt; inactive = no such curve, though single readings can be large; an effect the other way counts as inactive or inconclusive. Unless noted, % is set by controls: 0 for no effect and ±100 for the full control effect; potency is the fitted concentration of half-maximal effect.
SMILES,AMA1 RON2 block,HCV inh,Pf growth 48h,Pf growth 96h
CCCNC(=O)c1cc(C2CCCN(C(=O)c3ccc(NC(C)=O)cc3)C2)on1 (stereo not drawn),-9%,nt,nt,nt
Cc1ccc(C(=O)NC(C)C2CC3CCC2C3)c(C)c1 (stereo not drawn),1%,17%,35%,31%
O=C(Nc1cccc(/C=C/c2nc3ccccc3c(=O)[nH]2)c1)c1ccccc1Cl,-1%,5µM*,4%,3%
CCS(=O)(=O)c1nc(S(=O)(=O)c2ccc(Cl)cc2)c(N2CCc3ccccc3C2)s1,9%,-28%,9.3µM*,2.9µM*
COC(=O)c1ccc(S(=O)(=O)N(C2CCCCC2)C2CCCCC2)n1C,-11%,13%,10µM*,?
O=C(N/N=C/c1ccc(F)cc1)c1ccc(Br)cc1,0%,-3%,16%,39%
O=C(O)CN1C(=O)/C(=C\c2cc(Br)ccc2OCc2ccc(Cl)cc2)SC1=S,-8%,3%,19%,10µM*
O=c1oc2ccccc2cc1-c1ccccc1,19%,1%,49%,-6%
O=C(NN1CCOCC1)NC12CC3CC(CC(C3)C1)C2,-3%,22%,?,?
COc1ccc(Cl)cc1NC(=O)C/C(C)=N/NC(=O)c1ccccc1Cl,71%,8%,-9%,13µM*
N#Cc1nc(-c2ccc(OCc3ccccc3)cc2)oc1NCCCn1ccnc1,6%,?,2.9µM*,15%[5.75 µM]
COc1ccc(-c2nsc(SCC(=O)Nc3cc(C)on3)n2)cc1,23%,?,5.9µM*,?
COc1ccc(NS(=O)(=O)c2cccc(C(=O)O)c2)cc1S(=O)(=O)N1CCCCC1,14%,21%,nt,nt
Cc1cc(NCCCn2ccnc2)n2ncc(-c3ccc(Cl)cc3)c2n1,21%,7.1µM*,-29%,-56%
NC(=O)CCC1NC(=O)C(Cc2ccccc2)NC(=O)C(Cc2ccc(O)cc2)NC(=O)CCSSCC(C(=O)N2CCCC2C(=O)NC(CCCN=C(N)N)C(=O)NCC(N)=O)NC(=O)C(CC(N)=O)NC1=O (stereo not drawn),nt,nt,16%,1%
O=C(CN1c2cccc3cccc(c23)S1(=O)=O)Nc1c(F)c(F)c(F)c(F)c1F,30%,15%,nt,nt
O=C(c1ccc(N2CCN(C(=O)c3cccc(F)c3)CC2)cc1)c1cccc(F)c1,21%,?,13µM*,?
CCN(CC)CCn1c(=O)n(-c2ccc(Cl)cc2)c(=O)c2c3c(sc21)CN(C)CC3,14%,4µM*,4.7µM*,-15%
CCOc1cc(N2CCOCC2)c(OCC)cc1NC(=O)Cc1cccc2ccccc12,-16%,14µM*,nt,?
COc1ccc(NC(=O)N2CCCC2C(=O)Nc2ccccc2F)cc1 (stereo not drawn),-15%,0%,17%,2.6µM*
Cc1ccccc1NC(=O)C(C)O/N=C/c1cccc([N+](=O)[O-])c1 (stereo not drawn),-8%,?,nt,?
O=C(Oc1ccc(Oc2ccccc2)cc1)N1CCC(O)CC1,15%,?,29%,44%
CCCCCNC(=O)c1c[nH]c2ccc(S(=O)(=O)N3CCC4(CC3)OCCO4)cc2c1=O,-2%,3%,13µM*,0%
O=C(NCCc1ccccc1)c1n[nH]c(=O)c2ccccc12,8%,17%,26%,-27%
CCCCCCCCn1sccc1=O,0%,?,2%,15%
SMILES,AMA1 RON2 block,HCV inh,Pf growth 48h,Pf growth 96h
Cc1cc(C)cc(NC(=S)NCCc2ccc(S(N)(=O)=O)cc2)c1,-3%,-2%,-8%,1.7µM*
COc1ccc(/C(N)=N/OC(=O)c2cccc([N+](=O)[O-])c2C)cc1OC,-3%,?,nt,13µM*
CC(C)(C)OC(=O)N1CCC(CNC(=O)c2ccc(F)cc2)CC1,-5%,0%,1.7µM*,13%
O=c1[nH]ncc(N2CCN(Cc3ccccc3)CC2)c1Cl,-6%,16%,?,?
O=C1CCCc2oc3c(cc(NS(=O)(=O)c4ccc5c6c(cccc46)C(=O)N5)c4ccccc43)c21,-15%,?,?,12µM*
O=C(C(Cc1ccccc1)N1C(=O)c2ccccc2C1=O)N1CCc2ccccc21 (stereo not drawn),7%,-15%,15µM*,?
CN(Cc1ccccc1)Cc1nc2c(c(=O)n(C)c(=O)n2C)n1Cc1ccc(Cl)cc1,11%,14µM*,-26%,-8%
O=C(Oc1cccc2c(O)cccc12)c1ccco1,16%,3%,nt,nt
